NCOA3 inh: human NCOA3 inhibition; AID 588352; Q9Y6Q9; HEK293 GAL4-SRC3 luciferase reporter, luminescence; inhibition, % at 3.6 µM; 0.17% of 360,000 active;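 active = inhibition above a per-campaign cutoff, the mean of all compounds plus 3 SD, cut at about 60% in these data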;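 also: 0% = DMSO-treated cells and 100% = gossypol-treated cells at 36 µM; higher means less SRC3-driven luciferase light from the GAL4 reporter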
Gli-Sufu block: antagonists of Gli-Sufu signaling. Sufu-KO-LIGHT fibroblasts, Gli luciferase reporter luminescence. inhibition, % at 5 µM. AID 588413. 0.74% of 340,000 active;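 active = inhibition above about 55%, limit read from the data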;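 also: 0% = DMSO-treated cells and 100% = wells with medium but no cells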
SRC2 inh: inhibits human steroid receptor coactivator 2 | Q15596 | HEK293 GAL4-SRC2 luciferase reporter, luminescence | inhibition, % at 9 µM | 0.17% of 370,000 active;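 active = inhibition above the mean inhibition of all tested compounds plus 3 SD, set per campaign, cut at about 52% in these data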;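 also: 0% = DMSO treated cells and 100% = cells given Gossypol at 36 µM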
NCOA1 inh: human NCOA1 inhibition; HEK293 GAL4-SRC1 luciferase reporter, luminescence; inhibition, % at 3.6 µM; 0.12% of 360,000 active;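 active = inhibition above the campaign mean plus 3 SD, with each screening campaign given its own cutoff, cut at about 60% in these data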;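 also: 0% = DMSO treated cells and 100% = gossypol at 36 µM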
Target sequence (Q15788 whole entry, looked up, the tested form may be a part): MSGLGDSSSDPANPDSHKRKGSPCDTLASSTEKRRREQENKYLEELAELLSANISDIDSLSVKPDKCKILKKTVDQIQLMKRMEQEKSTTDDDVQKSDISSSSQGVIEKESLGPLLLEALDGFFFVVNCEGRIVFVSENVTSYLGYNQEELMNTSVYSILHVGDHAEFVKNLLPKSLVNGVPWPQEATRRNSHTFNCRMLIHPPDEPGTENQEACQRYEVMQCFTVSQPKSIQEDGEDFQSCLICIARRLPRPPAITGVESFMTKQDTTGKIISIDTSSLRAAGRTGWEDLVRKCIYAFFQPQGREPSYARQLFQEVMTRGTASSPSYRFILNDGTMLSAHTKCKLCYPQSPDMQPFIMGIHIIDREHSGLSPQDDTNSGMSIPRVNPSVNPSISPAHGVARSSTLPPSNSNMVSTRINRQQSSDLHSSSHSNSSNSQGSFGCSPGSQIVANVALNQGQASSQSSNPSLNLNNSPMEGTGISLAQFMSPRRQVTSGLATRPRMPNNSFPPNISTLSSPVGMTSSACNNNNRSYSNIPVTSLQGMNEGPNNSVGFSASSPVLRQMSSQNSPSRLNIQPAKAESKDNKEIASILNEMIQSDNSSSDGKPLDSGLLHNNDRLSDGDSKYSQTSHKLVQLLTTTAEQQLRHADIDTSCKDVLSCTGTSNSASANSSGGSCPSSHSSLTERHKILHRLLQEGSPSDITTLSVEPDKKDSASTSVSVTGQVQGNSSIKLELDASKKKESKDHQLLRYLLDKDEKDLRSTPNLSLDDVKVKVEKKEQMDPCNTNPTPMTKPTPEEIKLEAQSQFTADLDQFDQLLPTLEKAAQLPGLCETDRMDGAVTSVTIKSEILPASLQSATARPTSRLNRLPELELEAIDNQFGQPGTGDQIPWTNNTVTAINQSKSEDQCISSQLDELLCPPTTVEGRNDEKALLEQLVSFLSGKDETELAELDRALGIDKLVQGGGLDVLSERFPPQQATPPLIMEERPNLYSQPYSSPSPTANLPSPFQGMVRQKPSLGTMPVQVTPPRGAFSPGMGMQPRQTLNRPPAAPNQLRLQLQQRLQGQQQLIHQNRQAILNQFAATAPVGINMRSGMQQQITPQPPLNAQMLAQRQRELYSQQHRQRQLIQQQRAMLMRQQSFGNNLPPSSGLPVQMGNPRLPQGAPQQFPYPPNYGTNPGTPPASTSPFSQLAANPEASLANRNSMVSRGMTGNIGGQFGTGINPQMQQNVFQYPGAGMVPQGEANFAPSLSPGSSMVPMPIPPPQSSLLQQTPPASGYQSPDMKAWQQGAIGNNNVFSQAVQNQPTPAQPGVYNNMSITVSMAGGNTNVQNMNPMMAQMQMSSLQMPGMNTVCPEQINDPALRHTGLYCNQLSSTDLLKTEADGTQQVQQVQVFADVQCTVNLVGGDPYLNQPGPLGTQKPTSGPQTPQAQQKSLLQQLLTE
COUP-TFII inh: blocks human COUP-TFII nuclear receptor; AID 686940; inhibition, % at 8.6 µM; 0.7% of 370,000 active; P24468; HEK293T NGFI-A luciferase reporter, luminescence;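 active = inhibition above a per-plate cutoff, mean inhibition of test wells between control levels plus 3 SD, cut at about 38% in these data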;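 also: cells cotransfected with COUP-TFII expression vector driving the NGFI-A reporter; 0% = median of COUP-TF2 test wells and 100% = reporter-only cells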
NR5A2 inv ag: NR5A2 inverse agonism in reporter assay. O00482. HEK293T StAR-luciferase reporter, LRH-1 transfected, 24 h. inhibition, % at 3.6 µM. 0.13% of 360,000 active. AID 602396;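 active = inhibition above the mean inhibition of all tested compounds plus 3 SD, cut at about 73% in these data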;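 also: 0% = DMSO wells and 100% = reporter-only cells lacking LRH-1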
Gli antag conf: Gli-SUFU antagonism confirmation, single concentration; AID 602428; shares compounds with Gli-Sufu block; Sufu-KO-LIGHT cells, Gli luciferase reporter, luminescence; inhibition, % at 5 µM; 40% of 2,500 active;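 active = mean inhibition at 5 µM reaching about 45%, limit read from the data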;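 also: plate controls were DMSO-treated cells for no effect and wells lacking cells for full effect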
SufuKO cytotox: cytotoxicity counter-screen for Gli-SUFU antagonists | 32% of 2,500 active | AID 651994 | shares compounds with Gli-Sufu block | cytotoxicity, % at 5 µM | Sufu-KO-LIGHT cells cytotoxicity, ATP luminescence;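 active = mean cytotoxicity at 5 µM above about 25%, limit read from the data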;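 also: cells exposed to compound overnight for roughly 16 to 18 hours; plate controls were DMSO wells with cells for no effect and medium without cells for full effect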
Wnt3a cs: counter-screen for Gli-SUFU antagonists: Wnt3a reporter inhibition; shares compounds with Gli-Sufu block; Wnt-LIGHT cells, Wnt3a-driven luciferase reporter, luminescence; inhibition, % at 6.25 µM; 20% of 2,500 active; AID 651995;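 active = mean inhibition above about 25%, limit read from the data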
The depositor's hits bear a star; . = not tested or not shown. The list is not random: actives were taken first. Their share in the collection is about 1.3%.

SMILES | NCOA3 inh | Gli-Sufu block | SRC2 inh | NCOA1 inh | COUP-TFII inh | NR5A2 inv ag | Gli antag conf | SufuKO cytotox | Wnt3a cs
CCOCC(=O)Nc1cc([N+](=O)[O-])ccc1C | 23 | 91* | -20 | -6 | -8 | 28 | 16 | 0 | 7
Cc1ccccc1-n1nc(C(=O)c2cccs2)cc(-c2nc3ccccc3[nH]2)c1=N | -12 | 59* | -34 | -5 | -22 | 18 | 35 | 8 | -82
O=C(N1CCOCC1)N1CC[C@H]2[C@H](CCCN2Cc2ccccc2)C1 | . | . | -29 | . | 1 | . | . | . | .
CCOC(=O)C1=C(C(=O)OCC)C2N(Cc3ccc(Br)cc3)c3ccccc3[C@@]23C[C@@H](C(=O)OC)N(S(=O)(=O)c2ccc(OC)cc2)C3=N1 (stereo partly drawn) | . | . | 9 | . | -2 | . | . | . | .
CN1CCN(C(=O)c2ccc(N3CCCC3=O)cc2)CC1 | -9 | 60* | 17 | -18 | 10 | 1 | 20 | -3 | -9
CC1=CC(C)C2(COC(c3ccc[n+](C)c3)OC2)C(C)C1 (stereo not drawn) | 14 | 58* | 6 | 12 | 0 | -6 | 53* | 17 | -4
Cc1nc2ccc(S(=O)(=O)NCC(=O)NCCN3CCCCCC3)cc2s1 | 3 | 83* | 7 | -11 | 9 | 7 | 22 | 5 | 1
Cc1[nH]c2ccc(F)cc2c1CCN(Cc1ccncc1)C(=S)Nc1cccc(F)c1 | -5 | 0 | 17 | 4 | 8 | 12 | . | . | .
O=C(CCl)N=c1sccn1Cc1ccccc1Cl | 10 | 3 | 32 | 5 | -4 | 39 | . | . | .
COc1ccc(N2CC(C(=O)NCc3nnnn3-c3ccc(C)c(C)c3)CC2=O)cc1 (stereo not drawn) | 0 | 51 | 8 | -9 | -4 | -9 | 18 | -2 | -9
COc1ccccc1OCC(=O)/C=C1/N(C)c2ccccc2C1(C)C | 12 | 14 | 14 | 18 | 18 | 15 | . | . | .
CC1(C)COCN1C(=O)c1ccc(C#N)cc1 | 22 | 52 | -36 | 3 | -6 | 6 | 10 | 20 | 2
CCC(Sc1nc(-c2ccccc2)cc(=O)[nH]1)C(=O)O (stereo not drawn) | 18 | 5 | -15 | -6 | -2 | 20 | . | . | .
Cc1cc(NC(=O)CSc2ccc(-c3nc4cc(C)c(C)cc4[nH]3)cn2)no1 | -80 | 97* | . | -119 | . | -126 | 21 | 27* | -206
Cn1c(=O)c2c(nc(NCCc3ccccc3)n2Cc2ccc(F)cc2)n(C)c1=O | -5 | 26 | 17 | 0 | 13 | -1 | . | . | .
CCn1c(=NC(=O)CS(=O)(=O)c2ccccc2)sc2cccc(OC)c21 | 2 | 67* | 13 | -17 | 8 | -26 | 67* | 22 | 12
O=S(=O)(Nc1ccc(F)cc1Cl)c1ccc(-c2cnc(C3CC3)o2)cc1 | 19 | 54 | 26 | 14 | 5 | 18 | 25 | 50* | -34
COc1ccccc1CCNC(=O)c1cc(-c2ccccn2)nc2ccccc12 | 12 | 8 | -20 | -41 | -2 | -24 | . | . | .
O=C(C=Cc1ccccc1)c1c[nH]c2ccccc2c1=O | -7 | -8 | 28 | -12 | -67 | -2 | . | . | .
COc1ccccc1NS(=O)(=O)c1cccc(C(=O)NC2CCN(Cc3ccccc3)CC2)c1 | 28 | 54 | . | 53 | . | 43 | 57* | 27* | -1
CCOC(=O)Cn1c(Br)nc2c1c(=O)[nH]c(=O)n2C | -4 | 99* | 3 | 0 | 10 | -2 | 12 | 7 | -15
COC(=O)c1c(-n2cnnn2)sc(C)c1C | 6 | 50 | -12 | 0 | 9 | 6 | 20 | 2 | -41
COC(=O)c1cc2c(c3c4cc(F)ccc4n(S(=O)(=O)c4ccccc4)c13)C(=O)N(Cc1ccco1)C2 | . | . | 23 | . | 10 | . | . | . | .
Cc1nc(Nc2ccc(F)cc2)nc(Nc2ccc(F)cc2)c1[N+](=O)[O-] | 6 | 53 | -47 | -6 | -6 | 2 | 13 | -2 | 42*

Bioassay records: PubChem, several laboratories
